Experimental data from PMC7862700, “An all-to-all approach to the identification of sequence-specific readers for epigenetic DNA modifications on cytosine”.

How the values were obtained:
Assay in all cases: DAPPL (digital affinity profiling via proximity ligation, sequencing); 10 mM Tris-HCl pH 7.5, 50 mM NaCl, 1 mM DTT, 4% glycerol, room temperature, 30 min; GST-TFs on glutathione beads, 16-mer random dsDNA library, 0.1% formaldehyde crosslink after washing; high values mean tight binding
Conditions in all cases: protein: recombinant; tags: N-terminal GST; dsDNA, one strand shown
[1] = molecular target: T1, FEV (Homo sapiens, UniProt Q99581 1-238)
T1 sequence: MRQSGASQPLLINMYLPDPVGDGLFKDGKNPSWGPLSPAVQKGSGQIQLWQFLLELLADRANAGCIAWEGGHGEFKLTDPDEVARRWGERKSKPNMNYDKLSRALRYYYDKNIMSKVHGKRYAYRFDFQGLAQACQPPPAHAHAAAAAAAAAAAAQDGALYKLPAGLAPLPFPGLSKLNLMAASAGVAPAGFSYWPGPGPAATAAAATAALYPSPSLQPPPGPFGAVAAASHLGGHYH
Procedure, shortened: (§1)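 GST fusions of human transcription factors were expressed in yeast and captured with glutathione beads. Once given DNA barcodes and pooled alongside a tag-only sample, they were incubated for 30 min at room temperature with 200 nmole of a random double-stranded 16-mer DNA library in Tris/NaCl/DTT/glycerol buffer, then washed, crosslinked (0.1% formaldehyde), proximity-ligated, PCR-amplified and sequenced on an Illumina NextSeq500. The binding signal of each hexamer is its read frequency for a factor divided by its frequency for the tag-only sample.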

[2] = molecular target: ETV5 (Homo sapiens, UniProt P41161 1-510)
Chain of ETV5 (P41161 whole entry): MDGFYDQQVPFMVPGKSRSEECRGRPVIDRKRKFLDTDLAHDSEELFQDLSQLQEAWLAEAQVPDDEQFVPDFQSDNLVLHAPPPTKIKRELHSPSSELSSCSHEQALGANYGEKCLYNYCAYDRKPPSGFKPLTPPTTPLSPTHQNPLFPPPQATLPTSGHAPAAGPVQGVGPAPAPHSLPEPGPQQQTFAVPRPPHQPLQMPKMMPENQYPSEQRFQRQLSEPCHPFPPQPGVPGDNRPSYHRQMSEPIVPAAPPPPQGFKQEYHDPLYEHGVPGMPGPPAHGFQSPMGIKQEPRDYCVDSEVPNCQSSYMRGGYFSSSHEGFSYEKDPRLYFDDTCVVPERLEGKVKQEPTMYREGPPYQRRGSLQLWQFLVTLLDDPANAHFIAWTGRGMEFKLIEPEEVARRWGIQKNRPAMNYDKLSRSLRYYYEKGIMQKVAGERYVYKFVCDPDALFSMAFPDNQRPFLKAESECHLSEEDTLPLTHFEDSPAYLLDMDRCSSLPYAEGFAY
Procedure, shortened: as §1

[3] = molecular target: T2, SPIC (Homo sapiens, UniProt Q8N5J4 1-248)
T2 sequence: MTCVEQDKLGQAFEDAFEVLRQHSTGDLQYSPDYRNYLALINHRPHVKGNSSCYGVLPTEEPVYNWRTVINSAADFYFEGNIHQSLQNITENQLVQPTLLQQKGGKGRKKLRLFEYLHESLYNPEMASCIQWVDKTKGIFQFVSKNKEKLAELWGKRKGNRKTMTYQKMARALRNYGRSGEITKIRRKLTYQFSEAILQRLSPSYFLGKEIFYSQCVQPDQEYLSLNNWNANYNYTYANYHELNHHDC
Procedure, shortened: as §1

[4] = molecular target: ELF4 (Homo sapiens, UniProt Q99607 1-663)
Chain of ELF4 (Q99607 whole entry): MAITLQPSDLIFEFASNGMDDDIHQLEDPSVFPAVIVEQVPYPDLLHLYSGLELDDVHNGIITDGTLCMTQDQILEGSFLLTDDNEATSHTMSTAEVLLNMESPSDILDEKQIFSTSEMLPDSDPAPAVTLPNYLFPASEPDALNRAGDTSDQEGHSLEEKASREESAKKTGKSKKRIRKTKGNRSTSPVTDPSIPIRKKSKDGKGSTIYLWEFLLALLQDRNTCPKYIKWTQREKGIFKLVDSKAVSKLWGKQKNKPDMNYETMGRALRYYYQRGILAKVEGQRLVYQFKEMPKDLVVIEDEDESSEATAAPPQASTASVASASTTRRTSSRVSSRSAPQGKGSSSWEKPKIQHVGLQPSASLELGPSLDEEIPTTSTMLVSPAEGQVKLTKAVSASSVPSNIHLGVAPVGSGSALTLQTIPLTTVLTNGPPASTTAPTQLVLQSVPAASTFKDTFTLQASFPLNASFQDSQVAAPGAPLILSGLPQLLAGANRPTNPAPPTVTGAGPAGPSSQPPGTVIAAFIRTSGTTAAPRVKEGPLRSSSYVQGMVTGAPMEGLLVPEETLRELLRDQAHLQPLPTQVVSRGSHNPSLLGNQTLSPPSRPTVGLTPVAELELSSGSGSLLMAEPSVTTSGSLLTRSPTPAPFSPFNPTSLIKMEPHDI
Procedure, shortened: as §1

[5] = molecular target: T3, ELK4 (Homo sapiens, UniProt P28324-2 1-405)
T3 sequence: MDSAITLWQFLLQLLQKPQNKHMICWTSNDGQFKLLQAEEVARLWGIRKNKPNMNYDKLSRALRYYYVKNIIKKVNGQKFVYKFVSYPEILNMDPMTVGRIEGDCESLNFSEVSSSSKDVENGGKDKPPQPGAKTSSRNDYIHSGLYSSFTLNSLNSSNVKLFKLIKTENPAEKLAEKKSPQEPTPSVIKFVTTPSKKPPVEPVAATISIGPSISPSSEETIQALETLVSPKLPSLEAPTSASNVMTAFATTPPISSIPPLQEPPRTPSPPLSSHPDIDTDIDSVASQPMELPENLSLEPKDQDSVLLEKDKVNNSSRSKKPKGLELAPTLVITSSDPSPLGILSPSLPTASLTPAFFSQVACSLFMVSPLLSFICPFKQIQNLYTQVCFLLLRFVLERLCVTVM
Procedure, shortened: as §1

[6] = molecular target: T4, ETV2 (Homo sapiens, UniProt O00321 1-342)
T4 sequence: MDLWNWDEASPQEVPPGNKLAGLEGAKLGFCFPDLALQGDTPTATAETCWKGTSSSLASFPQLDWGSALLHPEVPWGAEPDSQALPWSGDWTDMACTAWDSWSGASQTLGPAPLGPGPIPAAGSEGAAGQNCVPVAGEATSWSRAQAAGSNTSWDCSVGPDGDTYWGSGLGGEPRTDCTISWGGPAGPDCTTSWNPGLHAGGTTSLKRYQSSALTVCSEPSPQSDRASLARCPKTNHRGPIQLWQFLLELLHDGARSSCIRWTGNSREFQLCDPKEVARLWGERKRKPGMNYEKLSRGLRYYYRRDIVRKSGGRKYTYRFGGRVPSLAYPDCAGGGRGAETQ
Procedure, shortened: as §1

[7] = molecular target: T5, ELF3 (Homo sapiens, UniProt P78545 1-371)
T5 sequence: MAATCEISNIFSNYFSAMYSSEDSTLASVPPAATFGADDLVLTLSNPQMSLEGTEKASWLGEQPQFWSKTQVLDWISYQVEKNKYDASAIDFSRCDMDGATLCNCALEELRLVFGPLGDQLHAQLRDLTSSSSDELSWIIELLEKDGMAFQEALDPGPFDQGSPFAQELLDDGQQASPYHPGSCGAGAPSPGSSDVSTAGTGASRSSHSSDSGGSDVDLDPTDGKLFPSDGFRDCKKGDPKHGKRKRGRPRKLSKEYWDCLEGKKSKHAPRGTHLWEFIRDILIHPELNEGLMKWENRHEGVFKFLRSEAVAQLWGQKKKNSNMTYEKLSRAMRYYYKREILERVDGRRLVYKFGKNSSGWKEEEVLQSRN
Procedure, shortened: as §1

[8] = molecular target: ETV1 (Homo sapiens, UniProt P50549 1-477)
Chain of ETV1 (P50549 whole entry): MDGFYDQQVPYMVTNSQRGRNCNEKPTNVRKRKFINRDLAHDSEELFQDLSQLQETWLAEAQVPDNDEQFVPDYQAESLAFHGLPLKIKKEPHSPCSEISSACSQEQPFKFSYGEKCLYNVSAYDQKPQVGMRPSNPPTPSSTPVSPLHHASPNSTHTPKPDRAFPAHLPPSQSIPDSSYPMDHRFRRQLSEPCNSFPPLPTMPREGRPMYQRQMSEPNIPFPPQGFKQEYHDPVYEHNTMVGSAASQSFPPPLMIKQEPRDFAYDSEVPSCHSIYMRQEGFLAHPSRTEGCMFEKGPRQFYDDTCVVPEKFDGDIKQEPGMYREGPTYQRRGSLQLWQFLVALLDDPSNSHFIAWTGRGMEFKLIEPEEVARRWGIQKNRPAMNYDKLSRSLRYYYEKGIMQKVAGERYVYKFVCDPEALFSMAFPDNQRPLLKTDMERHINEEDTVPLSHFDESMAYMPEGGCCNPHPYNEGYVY
Procedure, shortened: as §1

[9] = molecular target: T6, ERF (Homo sapiens, UniProt P50548 1-548)
T6 sequence: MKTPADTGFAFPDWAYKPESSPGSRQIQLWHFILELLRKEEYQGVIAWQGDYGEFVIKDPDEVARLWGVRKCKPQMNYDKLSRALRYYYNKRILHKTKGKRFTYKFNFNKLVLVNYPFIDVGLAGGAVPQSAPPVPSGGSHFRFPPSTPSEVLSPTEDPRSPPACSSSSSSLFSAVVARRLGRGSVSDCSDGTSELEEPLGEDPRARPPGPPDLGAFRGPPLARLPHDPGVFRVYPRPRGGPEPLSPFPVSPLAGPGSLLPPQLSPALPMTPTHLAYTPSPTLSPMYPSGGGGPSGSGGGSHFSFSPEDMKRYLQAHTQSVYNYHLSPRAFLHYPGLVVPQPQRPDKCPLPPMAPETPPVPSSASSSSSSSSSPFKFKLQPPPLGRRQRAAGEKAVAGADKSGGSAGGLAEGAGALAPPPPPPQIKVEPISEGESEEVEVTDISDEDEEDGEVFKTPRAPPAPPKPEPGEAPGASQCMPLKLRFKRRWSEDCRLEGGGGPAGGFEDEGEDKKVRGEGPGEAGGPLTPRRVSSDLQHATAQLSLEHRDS
Procedure, shortened: as §1

[10] = molecular target: T7, ETV3L (Homo sapiens, UniProt Q6ZN32 1-361)
T7 sequence: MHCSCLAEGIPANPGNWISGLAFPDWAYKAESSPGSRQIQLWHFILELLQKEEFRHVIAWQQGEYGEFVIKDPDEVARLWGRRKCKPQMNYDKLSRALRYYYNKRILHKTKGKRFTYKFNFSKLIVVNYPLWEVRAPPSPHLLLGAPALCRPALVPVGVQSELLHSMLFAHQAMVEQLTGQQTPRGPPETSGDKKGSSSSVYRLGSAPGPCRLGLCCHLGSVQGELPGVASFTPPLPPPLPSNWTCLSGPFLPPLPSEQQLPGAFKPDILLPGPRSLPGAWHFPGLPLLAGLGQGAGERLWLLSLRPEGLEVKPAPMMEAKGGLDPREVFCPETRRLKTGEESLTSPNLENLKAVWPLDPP
Procedure, shortened: as §1

[11] = molecular target: T8, ETS2 (Homo sapiens, UniProt P15036 1-469)
T8 sequence: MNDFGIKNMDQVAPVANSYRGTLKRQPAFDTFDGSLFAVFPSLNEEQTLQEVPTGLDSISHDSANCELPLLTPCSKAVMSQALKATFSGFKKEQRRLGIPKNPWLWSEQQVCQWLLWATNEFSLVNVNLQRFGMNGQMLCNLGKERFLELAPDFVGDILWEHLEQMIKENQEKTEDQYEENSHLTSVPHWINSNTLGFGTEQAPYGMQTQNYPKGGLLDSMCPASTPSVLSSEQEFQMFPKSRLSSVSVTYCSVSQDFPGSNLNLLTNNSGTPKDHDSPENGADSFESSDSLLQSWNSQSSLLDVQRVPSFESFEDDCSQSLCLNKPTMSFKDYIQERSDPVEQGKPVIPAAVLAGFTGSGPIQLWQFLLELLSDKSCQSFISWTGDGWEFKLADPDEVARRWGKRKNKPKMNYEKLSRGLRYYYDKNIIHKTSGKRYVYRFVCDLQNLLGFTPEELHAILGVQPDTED
Procedure, shortened: as §1

[12] = molecular target: T9, SPDEF (Homo sapiens, UniProt O95238 1-335)
T9 sequence: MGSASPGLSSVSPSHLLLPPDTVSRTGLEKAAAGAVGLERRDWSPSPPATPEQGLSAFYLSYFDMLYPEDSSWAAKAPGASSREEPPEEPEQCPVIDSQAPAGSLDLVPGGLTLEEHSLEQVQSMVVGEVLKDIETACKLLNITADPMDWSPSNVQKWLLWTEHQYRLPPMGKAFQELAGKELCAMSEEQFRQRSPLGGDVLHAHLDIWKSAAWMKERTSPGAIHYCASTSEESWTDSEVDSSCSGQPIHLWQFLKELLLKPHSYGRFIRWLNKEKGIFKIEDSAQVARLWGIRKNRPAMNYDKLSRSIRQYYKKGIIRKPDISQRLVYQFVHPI
Procedure, shortened: as §1

[13] = molecular target: T10, ETV7 (Homo sapiens, UniProt Q9Y603 1-341)
T10 sequence: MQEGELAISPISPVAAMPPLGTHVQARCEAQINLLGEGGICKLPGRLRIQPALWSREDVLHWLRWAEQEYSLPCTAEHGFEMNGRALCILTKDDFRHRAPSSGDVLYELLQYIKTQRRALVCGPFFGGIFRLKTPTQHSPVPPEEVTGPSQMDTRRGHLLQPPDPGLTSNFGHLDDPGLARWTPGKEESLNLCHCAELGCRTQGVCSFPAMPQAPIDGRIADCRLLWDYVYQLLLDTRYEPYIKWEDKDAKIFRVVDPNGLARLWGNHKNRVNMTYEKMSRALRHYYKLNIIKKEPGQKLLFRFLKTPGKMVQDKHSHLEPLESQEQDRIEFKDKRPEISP
Procedure, shortened: as §1

[14] = molecular target: T11, ELF5 (Homo sapiens, UniProt Q9UKW6-2 1-255)
T11 sequence: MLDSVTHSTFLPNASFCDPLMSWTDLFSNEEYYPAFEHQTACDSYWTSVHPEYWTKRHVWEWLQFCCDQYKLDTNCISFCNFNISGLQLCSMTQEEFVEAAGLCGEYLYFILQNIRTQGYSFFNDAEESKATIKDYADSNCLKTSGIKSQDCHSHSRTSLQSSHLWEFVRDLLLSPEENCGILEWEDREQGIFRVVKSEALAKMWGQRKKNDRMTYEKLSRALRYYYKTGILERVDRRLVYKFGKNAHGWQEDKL
Procedure, shortened: as §1

[15] = molecular target: T12, ETV3 (Homo sapiens, UniProt P41162-2 1-143)
T12 sequence: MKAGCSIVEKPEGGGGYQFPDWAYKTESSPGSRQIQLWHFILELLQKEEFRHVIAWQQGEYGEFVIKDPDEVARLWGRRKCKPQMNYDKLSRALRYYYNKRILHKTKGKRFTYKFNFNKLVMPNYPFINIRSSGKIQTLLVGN
Procedure, shortened: as §1

[16] = molecular target: ETV6 (Homo sapiens, UniProt P41212 1-452)
Chain of ETV6 (P41212 whole entry): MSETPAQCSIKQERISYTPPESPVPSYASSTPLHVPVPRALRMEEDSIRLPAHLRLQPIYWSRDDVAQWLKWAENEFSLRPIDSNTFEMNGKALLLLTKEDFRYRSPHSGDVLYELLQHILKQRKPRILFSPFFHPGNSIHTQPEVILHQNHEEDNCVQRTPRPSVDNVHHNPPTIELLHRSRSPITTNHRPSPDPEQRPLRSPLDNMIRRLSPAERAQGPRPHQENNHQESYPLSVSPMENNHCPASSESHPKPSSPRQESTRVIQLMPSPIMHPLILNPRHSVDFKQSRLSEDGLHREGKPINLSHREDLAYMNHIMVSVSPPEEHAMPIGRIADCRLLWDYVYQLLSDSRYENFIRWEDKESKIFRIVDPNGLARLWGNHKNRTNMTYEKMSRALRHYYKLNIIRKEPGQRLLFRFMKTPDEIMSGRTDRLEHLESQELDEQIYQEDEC
Procedure, shortened: as §1

| Sequence | binding signal [1] | binding signal [2] | binding signal [3] | binding signal [4] | binding signal [5] | binding signal [6] | binding signal [7] | binding signal [8] | binding signal [9] | binding signal [10] | binding signal [11] | binding signal [12] | binding signal [13] | binding signal [14] | binding signal [15] | binding signal [16] |
| --- | --- | --- | --- | --- | --- | --- | --- | --- | --- | --- | --- | --- | --- | --- | --- | --- |
| GGTTTG | 1.12 fold enrichment (6-mer frequency, TF over GST control) | 1.02 fold enrichment (6-mer frequency, TF over GST control) | 1.27 fold enrichment (6-mer frequency, TF over GST control) | 1.12 fold enrichment (6-mer frequency, TF over GST control) | 1.26 fold enrichment (6-mer frequency, TF over GST control) | 1.05 fold enrichment (6-mer frequency, TF over GST control) | 1.09 fold enrichment (6-mer frequency, TF over GST control) | 1.14 fold enrichment (6-mer frequency, TF over GST control) | 1.26 fold enrichment (6-mer frequency, TF over GST control) | 1.16 fold enrichment (6-mer frequency, TF over GST control) | 1.15 fold enrichment (6-mer frequency, TF over GST control) | 1.06 fold enrichment (6-mer frequency, TF over GST control) | 1.11 fold enrichment (6-mer frequency, TF over GST control) | 1.16 fold enrichment (6-mer frequency, TF over GST control) | 1.25 fold enrichment (6-mer frequency, TF over GST control) | 1.17 fold enrichment (6-mer frequency, TF over GST control) |
| GTTGCA | 1.11 fold enrichment (6-mer frequency, TF over GST control) | 1.16 fold enrichment (6-mer frequency, TF over GST control) | 1.11 fold enrichment (6-mer frequency, TF over GST control) | 1.15 fold enrichment (6-mer frequency, TF over GST control) | 1.06 fold enrichment (6-mer frequency, TF over GST control) | 1.06 fold enrichment (6-mer frequency, TF over GST control) | 1.1 fold enrichment (6-mer frequency, TF over GST control) | 1.19 fold enrichment (6-mer frequency, TF over GST control) | 1.13 fold enrichment (6-mer frequency, TF over GST control) | 1.19 fold enrichment (6-mer frequency, TF over GST control) | 1.17 fold enrichment (6-mer frequency, TF over GST control) | 1.17 fold enrichment (6-mer frequency, TF over GST control) | 1.15 fold enrichment (6-mer frequency, TF over GST control) | 1.1 fold enrichment (6-mer frequency, TF over GST control) | 1.14 fold enrichment (6-mer frequency, TF over GST control) | 1.11 fold enrichment (6-mer frequency, TF over GST control) |
| CGTACC | 1.19 fold enrichment (6-mer frequency, TF over GST control) | 1.17 fold enrichment (6-mer frequency, TF over GST control) | 1.14 fold enrichment (6-mer frequency, TF over GST control) | 1.17 fold enrichment (6-mer frequency, TF over GST control) | 1.18 fold enrichment (6-mer frequency, TF over GST control) | 1.15 fold enrichment (6-mer frequency, TF over GST control) | 1.25 fold enrichment (6-mer frequency, TF over GST control) | 1.26 fold enrichment (6-mer frequency, TF over GST control) | 1.12 fold enrichment (6-mer frequency, TF over GST control) | 1.13 fold enrichment (6-mer frequency, TF over GST control) | 1.15 fold enrichment (6-mer frequency, TF over GST control) | 1.17 fold enrichment (6-mer frequency, TF over GST control) | 1.1 fold enrichment (6-mer frequency, TF over GST control) | 1.19 fold enrichment (6-mer frequency, TF over GST control) | 1.03 fold enrichment (6-mer frequency, TF over GST control) | 1.16 fold enrichment (6-mer frequency, TF over GST control) |
